IMPase inh – cell-permeable inhibitors of inositol monophosphatase (IMPase) | 120,000 tested, under 10 active | P97697 | inhibition (IP1 accumulation), % at 46.1 µM | CHO-M1 cells, IP1 accumulation, HTRF TR-FRET ratio; active = well fitted curve in the direction sought with a large enough effect in the signal ratio, not every such curve was filed as active; inconclusive = small, poorly fitted or top-dose-only effect, or a change in a side signal; inactive = no such curve, though single readings can be large or run the other way; the % refers to the signal ratio;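 note: cells stimulated with carbachol in lithium chloride buffer; higher means more IMPase inhibition seen as more IP1 and lower FRET ratio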
Target sequence (P97697 whole entry, looked up): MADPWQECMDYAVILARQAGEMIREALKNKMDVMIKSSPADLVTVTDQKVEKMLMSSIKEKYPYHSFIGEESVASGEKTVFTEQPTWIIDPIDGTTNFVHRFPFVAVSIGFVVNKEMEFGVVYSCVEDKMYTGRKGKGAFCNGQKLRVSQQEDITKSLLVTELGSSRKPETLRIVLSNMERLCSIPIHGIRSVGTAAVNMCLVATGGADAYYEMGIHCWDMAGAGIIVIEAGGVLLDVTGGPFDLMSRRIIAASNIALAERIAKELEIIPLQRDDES
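Measured: the HTRF emission ratio (665/620 nm) plus the 620 nm donor channel, each fitted to the Hill equation to give AC50. Cells were CHO-M1 given compounds up to 46 uM and a 30 min carbachol stimulation at 37C.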
Lamin A splicing – LMNA splicing modulation; HeLa LMNA splicing GFP/RFP minigene ratio, 48 h; Potency, µM (doses to about 46.1 µM), hits mostly inhibitors; 0.01% of 200,000 active; AID 1487; active = well fitted inhibition curve with a large enough effect in the signal ratio, with a control signal flat, not every such curve was filed as active; inconclusive = small, poorly fitted or top-dose-only effect, or effect the other way, or a change in a side signal; the % refers to the signal ratio
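S3 HeLa stable clones carrying a lamin A-EGFP splicing minigene plus DsRed2 were seeded at 600 cells/well in Opti-MEM with 2% FBS, pin-dosed and incubated 48 h at 37°C. Acumen cytometry (488 nm) gave the GFP/RFP total-intensity ratio.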
PNC inhibitor – inhibitors of perinucleolar compartment assembly; PC3M PTB-GFP, PNC prevalence imaging, 16 h; active compounds read low; activity change (PNC), negative = inhibition, % at 10 µM; 3.1% of 140,000 active; AID 2417;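 active = readout at or below -70, meaning at least 70% loss of cells showing the perinucleolar compartment, a nuclear body marking cancer cells; inconclusive = readout between -30 and a set limit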
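Compounds are pinned in duplicate onto adhered PC3M cells stably expressing GFP-tagged PTB and incubated 16 h at 37 C. Cells are then fixed, nuclei stained with Hoechst, and PNC-positive cells counted.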
Each line names hits and unclear results; the compound was inactive in the other large screens. The entries come from a sample that favours hits as a whole.

COC(=O)[C@@]1(Cc2ccc(F)cc2)[C@H]2c3cc(C(=O)N(C)C)n(CCc4ccccn4)c3C[C@H]2CN1C(=O)c1ccccc1	PNC inhibitor inconclusive (no result: IMPase inh)
O=C(CCC(=O)Nc1ccccc1)NNC(=O)c1ccccc1Cl	none (no result: IMPase inh, PNC inhibitor)
CCOC(=O)c1ccccc1NC(=O)c1c(C)oc2ncnc(N3CCOCC3)c12	none (no result: IMPase inh, PNC inhibitor)
CCCc1cc(C(=O)N/N=C/c2ccc(CC)s2)c2ccccc2n1	Lamin A splicing inconclusive
COc1cc(NC(=O)c2ccccc2)c(OC)cc1NC(=O)CN1CCOCC1	none
Cc1oc2ncn(CC(C)C)c(=O)c2c1C(=O)N1CCN(c2ccc(F)cc2)CC1	none (no result: IMPase inh, PNC inhibitor)
Cn1c(=O)c2c(SCC(=O)N3CCc4ccccc43)nc(-c3cccc(F)c3)nc2n(C)c1=O	none (no result: IMPase inh, PNC inhibitor)
O=C(C1CCCN(S(=O)(=O)c2cnc[nH]2)C1)N1CCN(c2ccc(Cl)cc2)CC1 (stereo not given)	Lamin A splicing inconclusive
COc1ccccc1-c1nn2c(=O)cc(CN3CCN(C(=O)/C=C/c4ccccc4)CC3)nc2s1	none (no result: IMPase inh, PNC inhibitor)
Cc1nc2nc(C)c(NS(=O)(=O)c3ccc(F)cc3)c(=O)n2[nH]1	none (no result: Lamin A splicing, PNC inhibitor)
O=C(NCCn1ccc2ccccc21)c1ccc(S(=O)(=O)N2CCCCC2)cc1	PNC inhibitor -81
CC(C)(C)OC(=O)N1CCC(c2c(C(=O)NCc3ccco3)cnn2-c2ccccc2)CC1	none (no result: IMPase inh, PNC inhibitor)
CN(C)C(=O)COC(=O)c1ccccc1Nc1ccc(SC(F)F)cc1	Lamin A splicing inconclusive, PNC inhibitor -105
Cc1cccc(Cn2c(C)nc3c(N)c(C)c(C)cc32)c1	none (no result: IMPase inh, PNC inhibitor)
c1cncc(-c2nc(Oc3ccc(-c4nnco4)cc3)c3c4c(sc3n2)CCCC4)c1	Lamin A splicing inconclusive
CCOC(=O)c1ccc(Oc2cc(C)nc(SC)n2)cc1	Lamin A splicing inconclusive, PNC inhibitor -100
O=C(CSc1ccccc1)N1CCc2c([nH]c3ccccc23)C1c1ccc(Cl)cc1 (stereo not given)	none (no result: IMPase inh, PNC inhibitor)
CCOC(=O)CNc1ncnc2c1nnn2C	none (no result: IMPase inh, PNC inhibitor)
Cc1cc(C)nc(N/N=C/c2ccccc2)n1	Lamin A splicing inconclusive
COc1cc(C2NC(C(=O)O)Cc3c2[nH]c2ccccc32)cc(OC)c1OC (stereo not given)	PNC inhibitor inconclusive
COc1ccccc1C(=O)Nc1ccc(C(=O)O)cc1	none (no result: IMPase inh)
CC(=O)Nc1nonc1-c1nnc(SCc2ccccc2)n1C	none (no result: IMPase inh, PNC inhibitor)
Cc1ccc(NC(=O)C(=O)NCC(c2ccc3c(c2)OCO3)N2CCOCC2)cc1C (stereo not given)	none (no result: IMPase inh, PNC inhibitor)
COC(=O)[C@@]1(Cc2ccc(F)cc2)[C@H]2c3cc(C(=O)N4CCCC4)n(CCc4ccccn4)c3C[C@H]2CN1C(=O)c1ccccc1	PNC inhibitor -96.9 (no result: IMPase inh)
O=C(CN1CCCCC1)Nc1cccc(Oc2ccccc2)c1	PNC inhibitor -106
CC/C(O)=C1\C(=O)CC(c2ccccc2)CC1=NCCc1c(C)[nH]c2ccc(C)cc12 (stereo not given)	none (no result: IMPase inh)
O=C(NCCc1c[nH]c2ccccc12)/C(=C/c1cccnc1)NC(=O)c1cccs1	none (no result: IMPase inh, PNC inhibitor)
Cc1cc(S(=O)(=O)Nc2ccccc2C(=O)O)ccc1Cl	Lamin A splicing inconclusive, PNC inhibitor -117
CCCCOc1ccc(/C=C/C(=O)Nc2ccc([N+](=O)[O-])cc2C)cc1	PNC inhibitor inconclusive
CCCCN1C(=O)CC(C(=O)O)C1c1ccc(OC)cc1 (stereo not given)	none
Cc1cccc(C(=O)NC(=S)N2CCc3ccccc3C2)c1	Lamin A splicing inconclusive, PNC inhibitor -82 (no result: IMPase inh)
CCOC(=O)c1cccc(NC(=O)c2cnc3ccccc3n2)c1	none
COc1cccc(N2CC(NC(=O)c3ccc(S(=O)(=O)N4CCCCC4)cc3)CC2=O)c1 (stereo not given)	none (no result: IMPase inh, PNC inhibitor)
COc1ccccc1NC(=O)CN1C(=O)CSC(C)C1=O (stereo not given)	none
Cc1ccc(NC(=O)NC2CCCCC2)cc1Cl	PNC inhibitor inconclusive
O=C(NCCc1c[nH]c2ccc(Cl)cc12)c1cccnc1	PNC inhibitor inconclusive
COc1ccc(-c2cc(C(=O)N/N=C/c3ccc4c(c3)OCO4)c3ccccc3n2)c(OC)c1	Lamin A splicing inconclusive
CCCNS(=O)(=O)c1ccc(OCC(=O)Nc2ccccc2F)cc1	PNC inhibitor -112
CC(=O)Nc1ccc2nc(C)n(Cc3ccc(Cl)cc3)c(=O)c2c1	Lamin A splicing inconclusive, PNC inhibitor -90.5
CCOC(=O)C1=C(N)Oc2c(oc(CO)cc2=O)C1c1ccc(F)cc1 (stereo not given)	PNC inhibitor -100
CC(=O)Nc1ccn(-c2ccccc2)n1	PNC inhibitor -119
COc1ccc2[nH]c(=O)c(CN(Cc3ccco3)C(c3nnnn3Cc3ccccc3)C(C)C)cc2c1 (stereo not given)	Lamin A splicing inconclusive
Cc1nn(-c2ccccc2)c(C)c1NC(=O)Cc1cccs1	none (no result: IMPase inh)
O=[N+]([O-])c1ccccc1-c1cc(-c2ccccc2O)n[nH]1	PNC inhibitor -83 (no result: IMPase inh)
CC(C)(C)c1ccc(C(=O)NCC(c2cccnc2)N2CCc3ccccc3C2)cc1 (stereo not given)	none (no result: IMPase inh, PNC inhibitor)
CCOC(=O)N1CCN(c2cc3[nH]c(=S)[nH]c3cc2F)CC1	PNC inhibitor -91
